Screening results deposited in PubChem BioAssay by several laboratories.
PKD1 kinase inh: blocks activity of human protein kinase D1; Q15139; PKD1 kinase fluorescence polarization assay; inhibition, % (no concentration beside the values); 200,000 compounds, 0.056% hits; AID 797; in the data active = inhibition above about 50%
Furin inh: human furin inhibition. P09958. purified furin, fluorogenic substrate cleavage. inhibition, % at 20 µM or 30 µM. 220,000 compounds, 0.061% hits; in the data active = inhibition above about 25%
p97 inhibitor: blocks human p97 ATPase activity; P55072; recombinant p97 ATPase, Kinase-Glo ATP luminescence, 3 h; inhibition, % at 8 µM; AID 1481; 220,000 compounds, 0.42% hits; in the data active = inhibition above about 15%;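 also: 0% = DMSO vehicle and 100% = wells lacking enzyme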
SUMO HTRF inh: SUMOylation inhibition; HTRF SUMOylation assay, SAE1/SAE2 + UBC9, in vitro; AID 2006; inhibition, % at 35 µM; 290,000 compounds, 0.36% hits; in the data active = inhibition above about 50%, passing the limit was not always enough
FAS TE block: blocks the thioesterase domain of human fatty acid synthase; recombinant FAS-TE, OMFH fluorogenic substrate, fluorescence endpoint; inhibition, % at 15 µM; 360,000 compounds, 0.67% hits;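 active = compounds whose normalised, plate-corrected inhibition of enzyme fluorescence in the single-dose primary screen is 50% or more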;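 also: 0% = DMSO with enzyme and 100% = substrate without enzyme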
Target sequence (P49327 whole entry, looked up, the tested form may be a part): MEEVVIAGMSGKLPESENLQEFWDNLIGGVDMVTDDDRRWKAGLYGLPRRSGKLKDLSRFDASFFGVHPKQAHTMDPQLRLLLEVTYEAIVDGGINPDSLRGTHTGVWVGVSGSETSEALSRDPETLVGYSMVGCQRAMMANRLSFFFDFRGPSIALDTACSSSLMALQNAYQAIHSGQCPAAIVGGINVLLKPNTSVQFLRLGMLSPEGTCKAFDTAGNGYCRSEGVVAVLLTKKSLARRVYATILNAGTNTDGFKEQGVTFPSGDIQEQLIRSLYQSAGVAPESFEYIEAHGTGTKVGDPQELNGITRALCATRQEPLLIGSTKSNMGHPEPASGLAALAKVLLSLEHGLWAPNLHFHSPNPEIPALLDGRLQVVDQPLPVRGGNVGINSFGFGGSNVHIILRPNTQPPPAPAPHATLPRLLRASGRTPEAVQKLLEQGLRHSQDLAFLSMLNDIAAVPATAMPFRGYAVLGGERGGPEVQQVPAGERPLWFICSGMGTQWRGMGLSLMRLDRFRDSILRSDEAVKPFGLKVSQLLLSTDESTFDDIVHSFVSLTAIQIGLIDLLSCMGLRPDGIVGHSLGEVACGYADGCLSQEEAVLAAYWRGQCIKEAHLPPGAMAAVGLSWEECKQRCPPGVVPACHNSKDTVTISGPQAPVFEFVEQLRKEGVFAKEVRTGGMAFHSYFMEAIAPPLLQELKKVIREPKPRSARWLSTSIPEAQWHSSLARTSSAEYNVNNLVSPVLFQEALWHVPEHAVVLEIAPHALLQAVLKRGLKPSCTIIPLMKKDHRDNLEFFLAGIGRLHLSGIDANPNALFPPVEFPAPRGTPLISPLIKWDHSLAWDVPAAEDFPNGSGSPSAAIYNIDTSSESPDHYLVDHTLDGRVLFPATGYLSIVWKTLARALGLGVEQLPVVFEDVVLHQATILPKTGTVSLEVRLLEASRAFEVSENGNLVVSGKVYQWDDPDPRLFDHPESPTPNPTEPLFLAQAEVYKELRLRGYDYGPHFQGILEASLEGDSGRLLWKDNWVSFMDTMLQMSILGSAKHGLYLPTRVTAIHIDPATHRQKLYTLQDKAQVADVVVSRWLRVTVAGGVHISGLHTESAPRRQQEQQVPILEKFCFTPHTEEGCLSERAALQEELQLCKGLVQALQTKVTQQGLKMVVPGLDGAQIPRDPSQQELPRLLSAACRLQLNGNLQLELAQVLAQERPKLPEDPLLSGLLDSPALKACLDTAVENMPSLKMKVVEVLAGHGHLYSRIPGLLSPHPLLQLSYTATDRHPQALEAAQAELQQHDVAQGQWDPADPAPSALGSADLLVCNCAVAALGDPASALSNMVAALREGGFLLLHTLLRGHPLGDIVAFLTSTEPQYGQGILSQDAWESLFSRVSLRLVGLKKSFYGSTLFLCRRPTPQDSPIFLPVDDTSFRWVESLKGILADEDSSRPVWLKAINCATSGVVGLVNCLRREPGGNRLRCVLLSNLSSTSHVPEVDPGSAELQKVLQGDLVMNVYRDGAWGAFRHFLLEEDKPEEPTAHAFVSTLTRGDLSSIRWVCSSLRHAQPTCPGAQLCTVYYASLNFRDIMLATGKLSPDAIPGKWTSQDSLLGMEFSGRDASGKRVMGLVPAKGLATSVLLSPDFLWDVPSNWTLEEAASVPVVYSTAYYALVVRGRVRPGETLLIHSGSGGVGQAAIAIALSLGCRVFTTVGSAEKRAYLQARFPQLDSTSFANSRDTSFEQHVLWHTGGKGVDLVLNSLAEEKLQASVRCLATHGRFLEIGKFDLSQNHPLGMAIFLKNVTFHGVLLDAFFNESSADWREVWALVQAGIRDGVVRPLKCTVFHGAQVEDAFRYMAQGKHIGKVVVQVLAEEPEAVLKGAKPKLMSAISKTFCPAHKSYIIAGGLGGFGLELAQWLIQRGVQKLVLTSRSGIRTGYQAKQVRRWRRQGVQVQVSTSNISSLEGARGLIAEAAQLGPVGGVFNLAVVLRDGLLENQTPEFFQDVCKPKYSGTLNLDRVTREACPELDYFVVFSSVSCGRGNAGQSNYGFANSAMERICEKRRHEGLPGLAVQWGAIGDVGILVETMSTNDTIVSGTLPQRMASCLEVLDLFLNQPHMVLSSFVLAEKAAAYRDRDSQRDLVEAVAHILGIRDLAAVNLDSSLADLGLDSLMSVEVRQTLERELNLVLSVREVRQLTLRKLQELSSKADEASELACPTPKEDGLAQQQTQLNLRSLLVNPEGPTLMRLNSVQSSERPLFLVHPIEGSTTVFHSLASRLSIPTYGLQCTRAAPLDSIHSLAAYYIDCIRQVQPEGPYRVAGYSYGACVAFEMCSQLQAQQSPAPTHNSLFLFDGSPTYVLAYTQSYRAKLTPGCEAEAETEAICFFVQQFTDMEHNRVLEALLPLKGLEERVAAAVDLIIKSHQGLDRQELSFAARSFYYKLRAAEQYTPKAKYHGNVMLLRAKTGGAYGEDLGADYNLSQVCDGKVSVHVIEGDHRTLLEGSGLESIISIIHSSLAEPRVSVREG
Redox H2O2 prof: compounds producing H2O2 with reducing agent – biochemical, NIH compound library profiling, artefact control for MLSCN library redox annotation, primary screen; DTT-dependent redox cycling H2O2, phenol red/HRP absorbance; 100% = 100 µM peroxide control, 0% = buffer; activation, % at 10 µM; 200,000 compounds, 0.03% hits;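 active = activation of at least 50% relative to the plate's high and low controls in the primary single-dose screen; inactive = activation below 50%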;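 also: compound incubated with DTT at 0.8 mM final as the reducing agent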
PKD FP artifact: interferes with fluorescence polarization in PKD inhibitor counter-screen; shares compounds with PKD1 kinase inh; PKD1 FP assay interference counter-screen; inhibition, % at 10 µM; 85 tested, under 10 active; AID 1315; call rule not given here
DTT redox conf: confirmation of DTT-dependent redox cycling H2O2 generators | shares compounds with Redox H2O2 prof | phenol red-HRP absorbance | EC50, µM | 60 compounds, 40% hits | AID 1234;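 active = EC50 under a set limit for hydrogen peroxide production with the reducing agent DTT present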
p97 inh conf: confirmation of human p97 ATPase inhibitors | shares compounds with p97 inhibitor | 760 compounds, 44% hits | recombinant p97 ATPase, Kinase-Glo ATP luminescence | inhibition, % at 8 µM;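 active = percent inhibition of p97 ATPase above a set limit, the primary screen's mean plus 3 SD, cut at about 15% in these data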;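 also: 0% = DMSO wells and 100% = wells lacking p97 protein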
Numbers without * were called inactive; . = no result given; ! = not confirmed by another sample. Compounds with a hit are over-represented: about 1.2% of the library has one in this group of screens.

SMILES	PKD1 kinase inh	Furin inh	p97 inhibitor	SUMO HTRF inh	FAS TE block	Redox H2O2 prof	others
COC(=O)C1=C(c2ccc(S(C)(=O)=O)cc2)C[C@@H]2CC[C@H]1N2C(=O)NCc1cccc2ccccc12	.	.	.	.	-2	.
Cc1ccccc1N1C(=O)/C(=C/c2ccco2)C(=O)NC1=S	.	.	.	97*	.	.
CC(C)c1ccc(N2C(=O)NC(=O)/C(=C/C=C/c3ccco3)C2=O)cc1	-9	-11	16*	22	-11	0	p97 inh conf=11
CC(C)(C)OC(=O)c1c(N)n(Cc2ccco2)c2nc3ccccc3nc12	-1	-9	16*	24	-9	0	p97 inh conf=5
COc1cc(/C=C/c2nc3ccccc3c(=O)n2-c2ccccc2O)ccc1O	.	.	.	-9	-6	.
O=C1NC(=O)C(=Cc2cc3c(cc2[N+](=O)[O-])OCO3)C(=O)N1	2	-14	6	99*	-3	0
O=[N+]([O-])c1cccnc1N1CCCNCC1	.	.	.	-6	-2	.
Cn1ncnc2c(=O)n(C)c(=O)nc1-2	.	.	.	102*	11	.
CC(C)c1ccc(-n2c(O)c(/C=N/NC(=O)c3ccncc3)c(=O)[nH]c2=O)cc1	3	8	1	11	-2	0
Cc1ccc(O)c(CN2CCC3CCC(C3)C2)c1 (stereo not given)	.	.	.	.	-10	.
Cc1cc(C=C2C(=O)NC(=O)NC2=O)c(C)n1-c1ccc2c(c1)OCO2	-6	-6	4	34	-9	0
Cc1ccc(N2C(=O)NC(=O)/C(=C/c3cnn(-c4ccc(C)cc4)c3)C2=O)cc1	9	-10	7	13	-11	0
CNC(=O)Oc1cc2c(cc1C(C)(C)C)CCC2	.	.	.	.	4	.
Nc1c(C(=O)NCCc2ccccc2)c2nc3ccccc3nc2n1CCN1CCOCC1	-4	-23	-5	-10	17	3
CCC1CN1P(=O)(N1CCCC1)N1CC1CC (stereo not given)	.	.	.	.	-6	.
Cc1cccc(C)c1-n1nnnc1C(c1ccnc2ccccc12)N1CCC2(CC1)C(=O)NCN2c1ccccc1 (stereo not given)	.	.	.	.	28	.
CCCCn1c(NS(=O)(=O)c2ccccc2)c(C(=O)OCC)c2nc3ccccc3nc21	-2	18	21*	100*	9	167*	DTT redox conf=>50;p97 inh conf=2
COc1ccc2c(c1)NP(=S)(Oc1ccccc1)N2 (stereo not given)	.	-9	8	53*	-6	.
Cc1cccn2c(NCC3CCCO3)c(C(C)C)nc12 (stereo not given)	0	-8	-2	12	-8	-1
Cc1ccc(N2C(=O)NC(=O)/C(=C/C=C/c3ccco3)C2=O)cc1	1	-4	1	14	-9	0
c1ccc2c(c1)[nH]c1cnccc12	-3	-36	3	11	-4	-1
CCCCn1c(NC(=O)c2ccc(Br)o2)c(C(=O)OCC)c2nc3ccccc3nc21	-8	-20	17*	100*	34	8
O=C1NC(=O)N(Cc2ccccc2)C(=O)/C1=C\c1ccco1	-5	-7	-2	16	-1	-3
Cc1ccccc1-n1c(O)c(C=Nc2ccc(N(C)C)cc2)c(=O)[nH]c1=O	-9	27*	-2	-14	-8	0
CC(C)(C)P(=O)(NCc1ccccc1)c1ccccc1 (stereo not given)	4	-37	16*	19	-7	0	p97 inh conf=3
SMILES	PKD1 kinase inh	Furin inh	p97 inhibitor	SUMO HTRF inh	FAS TE block	Redox H2O2 prof	others
CCC/C=N/O	.	.	.	.	1	.
Cc1cc2c(C(C)C)c(O)c(O)c(C=O)c2c(O)c1-c1c(C)cc2c(C(C)C)c(O)c(O)c(C=O)c2c1O	0	-3	21*!	95*	48	0	p97 inh conf=77*
COc1ccc(-n2nnnc2C(c2cccc(OC)c2OC)N2CCC(n3c(=O)[nH]c4ccccc43)CC2)cc1 (stereo not given)	.	.	.	.	31	.
COCCNC(=O)c1c(N)n(Cc2ccco2)c2nc3ccccc3nc12	12	-31	0	38	-7	2
COc1cc(/C=C/c2nc3ccccc3c(=O)n2-c2cccc(O)c2)ccc1O	.	3	0	51*	-2	.
COc1cc2c(cc1OC)-c1c(OC)c(OC)c(OC)c3ccnc(c13)C2=O	50*	-8	-1	2	.	0	PKD FP artifact=-18
C[C@@H]1CN([C@H](C)CO)C(=O)CCCn2nncc2CO[C@H]1CN(C)C(=O)Oc1ccccc1	.	.	.	.	-3	.
O=C1NC(=O)N(c2ccccc2)C(=O)/C1=C\c1ccc([N+](=O)[O-])s1	.	-17	10	55*	.	.
CN1CCN(c2ccc3nccnc3c2)CC1	-1	-24	1	58*	-3	0
C[n+]1c(-c2ccccc2)c2cc(N)ccc2c2ccc(N)cc21	.	.	.	101*	0	.
COc1cc(CC2(CCc3ccncc3)C(=O)NC(=O)NC2=O)cc(OC)c1OC	2	-16	-3	12	-2	-1
CCN(CC)C(=O)c1ccc(N2C(=O)C3CC=C(Cl)CC3C2=O)cc1 (stereo not given)	-10	-9	16*	2	-7	-1	p97 inh conf=5
C=C(C)[C@@]12OC3(c4ccccc4)O[C@@H]1C1[C@@H]4O[C@]4(CO)[C@@H](O)[C@]4(O)C(=O)C(C)=C[C@H]4[C@@]1(O3)[C@H](C)[C@H]2OC(=O)/C=C/C=C/c1ccccc1 (stereo not given in full)	.	.	.	.	57*	.
O=C1Nc2ccccc2/C1=C/c1cnc[nH]1	69*	-5	-4	-35	-9	1	PKD FP artifact=-24
Nc1c(C(=O)NCCN2CCOCC2)c2nc3ccccc3nc2n1Cc1ccccc1	.	-39	35*	17	13	.	p97 inh conf=0
COc1ccccc1CNCCc1ccc(F)cc1	.	.	.	0	-8	.
CC(C)CNP(=S)(c1ccccc1)C(C)(C)C (stereo not given)	.	-10	-7	21	0	.
COCCN(C(=O)COC(=O)Cc1ccccc1)c1c(N)n(Cc2ccccc2)c(=O)[nH]c1=O	.	.	.	.	-5	.
Cc1ccc(N2C(=O)NC(=O)/C(=C/c3ccoc3)C2=O)cc1	.	-21	13	56*	-6	.
COCCCn1c(N)c(C(=O)OC(C)COC)c2nc3ccccc3nc21 (stereo not given)	-8	-61	15*	37	-6	-3	p97 inh conf=6
Oc1cc(O)cc(/C=C/c2ccc(O)cc2O)c1	.	.	.	.	-9	.
CCC(C)NC(=O)c1c(N)n(CC2CCCO2)c2nc3ccccc3nc12 (stereo not given)	-4	-18	29*	101	8	-1	p97 inh conf=-4
